# KB-V1 cytotox: KB-V1 MDR subline cytotoxicity; KB-V1 MDR cells viability, CellTiter-Glo, 72 h; actives 3.4% (n = 400,000); AID 1347076; Potency, µM (highest dose often 46.1 µM), actives largely listed as cytotoxic; also: % is scaled to controls: 0 for no effect and ±100 for the full control effect; nearly all actives have a fitted effect of over 60% in size
#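 Following 72 h at 37 degrees C with compound, KB-V1 cell viability was read by CellTiter-Glo luminescence, medium being phenol-red-free DMEM plus 10% FBS; concentration-response parameters came from normalized, curve-fitted qHTS data.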
# ELG1 DNA repair: inhibitors of ELG1-dependent DNA repair in HEK293T cells; actives 2.3% (n = 330,000); Potency, µM (series often up to 46.1 µM), for inactives: at the highest dose activity change, negative = inhibition, actives largely listed as inhibitors; HEK293T ELG1-luciferase reporter, luminescence, 16 h; DNA damage induced by 5-fluorouridine; also: % is scaled to controls: 0 for no effect and ±100 for the full control effect; nearly all actives have a fitted effect of over 55% in size
#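 Step one: seed 2,000 cells per well. Step two: pin-transfer compound or DMSO alongside 5-fluorouridine. Step three: incubate 16 hr, 37 °C, 5% CO2. Step four: add ONE-Glo, wait 30 min, read luminescence.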
# SW480 rerep: DNA re-replication induction in SW480 cells; actives 1.8% (n = 340,000); Potency, µM (titrated, usually from 46.1 µM), for the others: top-dose re-replication activation, actives largely listed as activators; SW480 DNA re-replication, Hoechst DNA content imaging, 48 h; AID 624297; also: % of control where 0% means no effect; nearly all actives have a fitted effect of over 55% in size
#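 DNA re-replication was detected as more nuclei of elevated Hoechst intensity after 48 hr exposure to compound (23 nL pinned per well of 250 cells).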
# KB-3-1 cytotox: kills parental KB-3-1 adenocarcinoma cells; KB-3-1 viability, CellTiter-Glo ATP luminescence, 72 h; Potency, µM (highest dose often 46.1 µM), hits mostly cytotoxic; actives 1.4% (n = 400,000); AID 1347075; also: % is scaled to controls: 0 for no effect and ±100 for the full control effect; nearly all actives have a fitted effect of over 60% in size
#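 Parental KB-3-1 viability, qHTS format: 72 h compound exposure, 37 °C; CellTiter-Glo; media-only wells and DMSO plates as controls; concentration-effect fits on corrected data.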
# MCF10A rereplic: induces DNA re-replication in MCF 10a normal breast cells. MCF 10A DNA re-replication, Hoechst nuclear intensity, 48 h. Potency, µM (top dose mostly 46.1 µM), for the others: at the highest dose activity, positive = re-replication, most hits filed as activators. actives 2.9% (n = 350,000). AID 624296; also: % of control where 0% means no effect; nearly all actives have a fitted effect of over 50% in size
# The depositor's hits bear a star; i = inactive; ? = inconclusive; nt = no result given; ! = not confirmed by another sample. An excerpt weighted towards active compounds, which were near 8.1% of everything screened. Calls follow the shape of the dose curve; as a rule, active = well fitted curve in the direction sought with a large enough effect; inconclusive = small, poorly fitted or top-dose-only effect, or another doubt; inactive = no such curve, though single readings can be large; an effect the other way counts as inactive or inconclusive. Potency is read from the fitted curve at half-maximal effect.
SMILES,KB-V1 cytotox,ELG1 DNA repair,SW480 rerep,KB-3-1 cytotox,MCF10A rereplic
CC(/C=C/c1ccccc1)=N\Nc1nc(C)cc(C)n1,?,?,?,i,-40%
COc1ccc2nc(SCc3ccccc3C)nc(C)c2c1,15µM*,?,11%,i,0%
Cc1ccc(Sc2nc(C)c([N+](=O)[O-])c(C)c2C#N)cc1,i,2%,-37%,i,?
O=C(CSc1nc(=O)n(CCN2CCOCC2)c2c1CCCC2)Nc1cccc([N+](=O)[O-])c1,i,-21%,-261%,i,-9%
COC(=O)c1ccc(/C=N/NC(=S)NC(C)C)cc1,i,?,16µM*,i,?
CCOc1ccc2oc(C(=O)N(CC)CC(=O)Nc3c(F)cccc3F)c(C)c2c1,?,?,-6%,i,5%
N#Cc1cc2cc3c(cc2nc1NCCNC(=S)NCCCN1CCOCC1)OCO3,i,-6%,?,i,21µM*
O=C1CSC2(C(=O)N(Cc3cccc(F)c3)c3ccccc32)N1c1cccc(C(F)(F)F)c1 (stereo not drawn),13µM*,nt,nt,?,nt
O=C(COC(=O)c1ccc(Cl)c(S(=O)(=O)N2CCCCC2)c1)NC1CCCCC1,i,nt,nt,i,nt
Cc1c(N=O)c(-c2ccccc2)n(O)[n+]1[O-],i,nt,nt,i,nt
CC1CCN(C(=O)COC(=O)/C=C/c2ccco2)CC1,i,?,?,i,-5%
CCCCCCCCCCCNC(=O)c1ccoc1C,i,-8%,-3%,i,26µM*
CCC(=NCc1ccco1)c1c(C(F)(F)F)[nH]n(-c2nc3ccccc3s2)c1=O,21µM*,?,-1%,i,5%
O=C(C1=C[C@H](c2coc3ccccc3c2=O)C[C@H](OCc2ccc(CO)cc2)O1)N1CCN(Cc2ccc3c(c2)OCO3)CC1,i,13µM*,12%,i,?
COc1ccc(N2CCN(C(=O)CSc3nc(C)cs3)CC2)cc1,i,-12%,18µM*,i,0%
Cc1cc[n+](C2CCCCC2)c2ccccc12,i,nt,nt,i,nt
O=[N+]([O-])c1cc(CN2CCCC2)c2cccnc2c1O,5.8µM*,-1%,-3%,?,22%
Cc1ccc(S(=O)(=O)c2cn(C)c3cc(N4CCOCC4)c(F)cc3c2=O)cc1,i,0%,8%,i,0%
CC(C)CCCCCCCCCCCCC(=O)NCC(=O)NC1C(C)OC(Nc2ncnc3nc[nH]c23)C(O)C1O (stereo not drawn),?,nt,30%,0.01µM*,23%
COc1ccc2cc3[n+](cc2c1OC)CCc1cc2c(cc1-3)OCO2,i,?,-1%,7.3µM*!,-5%
CCn1ncc(C2=NOC(C(=O)Nc3ccc(C)cc3)C2)c1C (stereo not drawn),i,-16%,6%,i,8%
O=C(CC1CC2CCC1C2)N1CCN(S(=O)(=O)c2ccccc2C(F)(F)F)CC1 (stereo not drawn),i,11µM*,-26%,i,13%
O=S(=O)(CCN1CCN(c2ccccc2O)CC1)c1cc(Cl)ccc1Cl,i,10%,?,i,?
COC(=O)[C@H](CO)NS(=O)(=O)c1ccc(C)cc1,i,14%,-9%,i,-15%
CC(=O)c1ccc(N=Cc2c(O)n(-c3cc(Cl)ccc3N3CCOCC3)c(=O)c3ccccc23)cc1,i,7.3µM*,-3%,i,1%
CN(CC(=O)Nc1cccc(F)c1)CC(=O)Nc1cccc(S(=O)(=O)N2CCCCCC2)c1,18µM*,?,-9%,?,16%
COC(=O)[C@@]12C[C@@H](CC(=O)N3CCSCC3)C(=O)N(Cc3ccco3)C1=CCC(C)(C)C2,?,nt,nt,i,nt
Cc1ccccc1NC(=O)Cc1nc(COC(=O)CC(C)c2ccccc2)cs1 (stereo not drawn),i,-4%,-49%,i,1%
CCCCOCCCNC(=O)C[C@@H]1C[C@@]2(C(=O)OC)CC(C)(C)CC=C2N(Cc2ccc3c(c2)OCO3)C1=O,?,nt,nt,i,nt
O=C(CN1CCOCC1)Nc1nc2ccc(Cl)cc2s1,i,6%,3%,i,1%
